# Test results from PubChem BioAssay (Tox21).
# Unmarked numbers belong to inactive results. Inconclusive results are not listed. Where a call stands in place of a potency, no number is given. The source made the active and inactive calls. Calls follow the shape of the full dose curve.
# How the values were obtained:
# [1] = molecular target: Acetylcholinesterase (Homo sapiens) (UniProt P22303); experiment: Acetylcholinesterase (AChE) small molecule antagonists: colormetric cell-based qHTS assay (AID 1347395); also: nearly all actives have a fitted effect of over 30% in size; also: potency is read from the fitted curve at half-maximal effect
# Procedure, shortened: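 Colorimetric read-out: DTNB detects thiocholine released when cellular AChE in SH-SY5Y cells hydrolyses acetylthiocholine. Cells attached overnight, received compound for 30 min at 37 C, then substrate mix for 90 min at 37 C.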
# [2] = molecular target: Acetylcholinesterase (Homo sapiens) (UniProt P22303); experiment: Acetylcholinesterase (AChE) small molecule antagonists: fluorescence cell-based qHTS assay (AID 1347398); details: Potency: AChE activity; outcome: AChE activity; also: nearly all actives have a fitted effect of over 50% in size; also: potency is read from the fitted curve at half-maximal effect
# Procedure, shortened: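 Human SH-SY5Y cells were plated overnight at 37 C, exposed to compound for 30 min at 37 C, 5% CO2, then given acetylthiocholine plus Thiolite Green for 40 min at room temperature; thiocholine fluorescence (Ex/Em 490/520 nm) reports endogenous AChE activity.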
# [3] = molecular target: Acetylcholinesterase (Homo sapiens) (UniProt P22303); experiment: Acetylcholinesterase (AChE) small molecule antagonists: enzyme-based qHTS assay with human liver microsomes (AID 1347399); details: Potency: qHTS inhibition; outcome: qHTS inhibition; also: nearly all actives have a fitted effect of over 60% in size; also: potency is read from the fitted curve at half-maximal effect
# Procedure, shortened: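 Recombinant human AChE (50 mU/mL in the enzyme mix) and human liver microsomes (0.25 mg/mL final) were preincubated with compound and NADPH (0.25 mg/mL final) for 30 min at 37 C. Acetylthiocholine/DTNB was then added; thiocholine was read colorimetrically after 10 min at room temperature.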
# [4] = molecular target: Acetylcholinesterase (Homo sapiens) (UniProt P22303); experiment: Acetylcholinesterase (AChE) small molecule antagonists: enzyme-based qHTS assay (AID 1347397); details: Potency: AChE enzyme activity inhibition; outcome: AChE enzyme activity inhibition; also: nearly all actives have a fitted effect of over 55% in size
# Procedure, shortened: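 Recombinant human AChE, dispensed at 50 mU/mL, was preincubated with Tox21 10K compounds or DMSO vehicle for 30 min at room temperature. DTNB plus acetylthiocholine was then added, and thiocholine was measured colorimetrically after a further 10 min.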
# Acetylcholinesterase (Homo sapiens), sequence (P22303 whole entry, looked up): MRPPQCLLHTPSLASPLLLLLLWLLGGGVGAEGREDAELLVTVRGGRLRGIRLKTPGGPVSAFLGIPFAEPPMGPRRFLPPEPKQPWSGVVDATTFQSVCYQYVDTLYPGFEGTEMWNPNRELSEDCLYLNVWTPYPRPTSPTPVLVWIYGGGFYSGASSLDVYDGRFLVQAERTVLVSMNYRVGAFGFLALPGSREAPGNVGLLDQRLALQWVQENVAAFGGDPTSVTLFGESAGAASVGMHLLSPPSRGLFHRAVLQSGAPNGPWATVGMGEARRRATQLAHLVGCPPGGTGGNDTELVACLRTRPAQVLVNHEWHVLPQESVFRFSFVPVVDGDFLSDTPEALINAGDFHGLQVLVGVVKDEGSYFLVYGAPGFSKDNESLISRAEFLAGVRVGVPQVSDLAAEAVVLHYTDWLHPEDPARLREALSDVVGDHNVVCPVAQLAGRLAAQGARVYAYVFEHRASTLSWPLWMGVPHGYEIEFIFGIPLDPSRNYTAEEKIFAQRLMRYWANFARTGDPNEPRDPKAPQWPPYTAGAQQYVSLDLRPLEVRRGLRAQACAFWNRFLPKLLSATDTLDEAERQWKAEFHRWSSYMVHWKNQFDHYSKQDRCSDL
structure (smiles),measurement,setting,value
S=P(N1CC1)(N1CC1)N1CC1,Potency,[1],66.7 µM (active)
same,Potency,[2],33.4 µM (active)
same,Potency,[3],74.8 µM (active)
CCN(CC)c1ccc(C=O)cc1,Potency,[1],inactive
same,Potency,[2],inactive
same,Potency,[3],inactive
Oc1c(Cl)cc(Cl)c(Cl)c1Cc1c(O)c(Cl)cc(Cl)c1Cl,Potency,[1],inactive
same,Potency,[2],inactive
same,Potency,[3],inactive
O=C1CC[C@@H](C(=O)O)N1,Potency,[1],inactive
same,Potency,[2],inactive
same,Potency,[3],inactive
CCN(CC)c1cccc(O)c1,Potency,[1],36.3 µM (active)
same,Potency,[2],32.4 µM (active)
same,Potency,[3],inactive
CC(C)CCCCCCCCCCCCCCC(=O)O,Potency,[1],inactive
same,Potency,[2],inactive
same,Potency,[3],inactive
CCCCCCCCCCCCCCCCC(C(=O)O)C(O)(CC(=O)O)C(=O)O (stereo not drawn),Potency,[1],inactive
same,Potency,[2],inactive
same,Potency,[3],inactive
O=S(=O)(c1ccc(OCc2ccccc2)cc1)c1ccccc1O,Potency,[1],inactive
same,Potency,[2],inactive
same,Potency,[3],inactive
CN(C)CCOc1ccc(/C(=C(/CCCl)c2ccccc2)c2ccccc2)cc1,Potency,[1],inactive
same,Potency,[2],inactive
same,Potency,[3],inactive
CCOC(=O)c1ccccc1C(=C1C=C(Br)C(=O)C(Br)=C1)c1cc(Br)c(O)c(Br)c1,Potency,[1],inactive
same,Potency,[2],inactive
same,Potency,[3],inactive
O=C1NCCN1CCN1CCC(c2cn(-c3ccc(F)cc3)c3ccc(Cl)cc23)CC1,Potency,[1],inactive
same,Potency,[2],24.5 µM (active)
same,Potency,[3],inactive
Oc1c(Br)cc(Br)c2cccnc12,Potency,[1],inactive
same,Potency,[2],inactive
same,Potency,[3],inactive
Cc1cc(C)c(O)c(C(C)(C)C)c1,Potency,[1],inactive
same,Potency,[2],inactive
same,Potency,[3],inactive
N=C1C=CC(=C(c2ccc(N)cc2)c2ccc(N)cc2)C=C1,Potency,[1],inactive
same,Potency,[2],39.9 µM (active)
same,Potency,[3],inactive
CCN1/C(=C/C=C/c2sc3ccccc3[n+]2CC)Sc2ccccc21,Potency,[1],10.7 µM (active)
same,Potency,[2],6.74 µM (active)
same,"activity change, negative = inhibition",[3],4.36% [at 23.6 µM]
CN1CCN(c2ccccc2/C=C2\SCCN(c3ccc(Cl)c(Cl)c3)C2=O)CC1,Potency,[1],inactive
same,Potency,[2],39.9 µM (active)
same,Potency,[3],inactive
CN(C)CCCNCCCN,Potency,[1],35.4 µM (active)
same,Potency,[2],35.4 µM (active)
same,Potency,[3],inactive
N#CSCSc1nc2ccccc2s1,Potency,[1],inactive
same,Potency,[2],inactive
same,Potency,[3],inactive
O=C(Nc1ccc(Cl)c(Cl)c1)c1cc(Cl)cc(Cl)c1O,Potency,[1],inactive
same,Potency,[2],inactive
same,Potency,[3],inactive
Nc1c(N=Nc2ccc(-c3ccc(N=Nc4cc(S(=O)(=O)O)c5ccccc5c4N)cc3)cc2)cc(S(=O)(=O)O)c2ccccc12,Potency,[1],79.6 µM (active)
same,Potency,[2],71 µM (active)
same,Potency,[3],inactive
CCC(=O)O[C@]1(C(=O)COC)[C@@H](C)C[C@H]2[C@@H]3CCC4=CC(=O)C=C[C@]4(C)C3(F)[C@@H](O)C[C@@]21C (stereo partly drawn),Potency,[1],inactive
same,Potency,[2],inactive
same,Potency,[3],inactive
c1ccc(C[P+](c2ccccc2)(c2ccccc2)c2ccccc2)cc1,Potency,[1],71 µM (active)
same,Potency,[2],12.6 µM (active)
same,Potency,[3],inactive
Cn1c(=O)cc(Oc2ccc(F)cc2F)c2cnc(NCC(C)(C)O)nc21,Potency,[1],28.3 µM (active)
same,Potency,[2],28.3 µM (active)
same,Potency,[3],inactive
COc1cc(C(C)C)c2c(c1)S(=O)(=O)N(COc1cc(=O)n3cccc(OCCN4CCCCC4)c3n1)C2=O,Potency,[1],19 µM (active)
same,Potency,[2],6.74 µM (active)
same,"activity change, negative = inhibition",[3],-1.08% [at 23.6 µM]
CCCCCCCCCCCCCCOS(=O)(=O)O,Potency,[1],inactive
same,Potency,[2],inactive
same,Potency,[3],inactive
CCC(C(=O)OCCOCCN(CC)CC)c1ccccc1 (stereo not drawn),Potency,[1],inactive
same,Potency,[2],inactive
same,Potency,[3],inactive
C=CC[N+]1([C@H]2C[C@H]3[C@@H]4CC[C@H]5C[C@H](OC(C)=O)[C@@H](N6CCCCC6)C[C@]5(C)[C@H]4CC[C@]3(C)[C@H]2OC(=O)CC)CCCCC1,Potency,[1],27.5 µM (active)
same,Potency,[2],13.8 µM (active)
same,Potency,[3],inactive
CC(=O)Oc1cc2c(s1)CCN(C(C(=O)C1CC1)c1ccccc1F)C2 (stereo not drawn),Potency,[1],inactive
same,Potency,[2],inactive
same,Potency,[3],inactive
CCCN1C[C@H](CSC)C[C@@H]2c3cccc4[nH]cc(c34)C[C@H]21,Potency,[1],5.5 µM (active)
same,Potency,[2],12.3 µM (active)
same,outcome,[3],inactive
O=C(c1ccc(F)cc1)C1CCN(CCn2c(=O)[nH]c3ccccc3c2=O)CC1,Potency,[4],inactive
O=C1c2ccccc2S(=O)(=O)N1CCCCN1CCN(c2ncccn2)CC1,Potency,[4],inactive
same,Potency,[2],inactive
same,Potency,[3],inactive
C/C=C1\C(=O)C[C@H]2[C@@H]3CCC4=CC(=O)CC[C@]4(C)[C@H]3CC[C@]12C,Potency,[4],inactive
same,Potency,[2],inactive
same,Potency,[3],inactive
Cc1nccn1CC1CCc2c(c3ccccc3n2C)C1=O (stereo not drawn),Potency,[4],inactive
same,Potency,[2],15.5 µM (active)
same,Potency,[3],inactive
Cc1cc(-n2nc3ccc(Cl)cc3n2)c(O)c(C(C)(C)C)c1,Potency,[4],inactive
same,Potency,[2],inactive
same,Potency,[3],inactive
C=C(C)C(=O)OC1CC(C)CC(C)(C)C1 (stereo not drawn),Potency,[4],inactive
same,Potency,[2],inactive
same,Potency,[3],inactive
COC(=O)c1cc(Cl)ccc1[N+](=O)[O-],Potency,[4],inactive
same,Potency,[2],inactive
same,Potency,[3],inactive
CC1(C)OC(=O)Nc2ccc(Br)cc21,Potency,[4],inactive
same,Potency,[2],inactive
same,Potency,[3],inactive
CCCCCC(C)OC(=O)COc1ccc(Cl)c2cccnc12 (stereo not drawn),Potency,[4],inactive
same,Potency,[2],inactive
same,Potency,[3],inactive
C=CCOC(=O)COCCC(C)C,Potency,[4],inactive
same,Potency,[2],inactive
same,Potency,[3],inactive
Nc1cccnc1N,Potency,[4],inactive
same,Potency,[2],inactive
same,Potency,[3],inactive
